Test results published in ChEMBL document CHEMBL3433997, “St. Jude Leishmania screening dataset” (2016).

Target: Solute carrier family 2, facilitated glucose transporter member 1 (Homo sapiens) (UniProt P11166)
Assay: ST_JUDE_LEISH: Cytotoxicity at 2uM final concentration against transgenic Leishmania Mexicana promastigotes LmGLUT1 that are glucose transport deficient and complemented with the human glucose transporter GLUT1. Activity is measured by DNA content using SYBR green in vitro
Assay type: functional

Sequence of Solute carrier family 2, facilitated glucose transporter member 1 (Homo sapiens) (P11166 whole entry): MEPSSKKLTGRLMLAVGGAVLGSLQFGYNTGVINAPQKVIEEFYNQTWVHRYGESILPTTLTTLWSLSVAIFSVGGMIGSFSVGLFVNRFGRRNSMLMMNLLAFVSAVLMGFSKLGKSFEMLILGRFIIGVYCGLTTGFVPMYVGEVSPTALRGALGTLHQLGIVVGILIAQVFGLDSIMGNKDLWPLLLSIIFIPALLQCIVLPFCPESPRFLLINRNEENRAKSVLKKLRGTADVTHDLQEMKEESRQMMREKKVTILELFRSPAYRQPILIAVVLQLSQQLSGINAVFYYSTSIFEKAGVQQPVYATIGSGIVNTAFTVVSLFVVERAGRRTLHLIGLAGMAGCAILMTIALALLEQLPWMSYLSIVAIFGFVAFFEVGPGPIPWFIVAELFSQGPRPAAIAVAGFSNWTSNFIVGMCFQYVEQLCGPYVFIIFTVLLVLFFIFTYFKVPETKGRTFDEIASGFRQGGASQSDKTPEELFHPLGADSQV

Compared with CCc1ccc(C(=O)Nc2cccc(CN3CCCN(Cc4ccc(O)cc4)CC3)c2)cc1, O=C(Nc1cccc(CN2CCN(Cc3cccc(O)c3)CC2)c1)c1cc2ccccc2s1 is higher in inhibition: 2.88% for the first, 3.62% for the second.

Going from COc1ccc(C2CC(=O)C3=C(C2)NC(C)=C(C(=O)OC2CCCC2)C3c2ccc(O)cc2)cc1OC (stereo not given) to COc1ccc(Cn2c(=O)[nH]c3cc(C(=O)NC4CCN(Cc5ccccc5)CC4)ccc3c2=O)cc1, the inhibition rises from -0.48% to 2.2%.

First: CN(C)CCCOc1c(C(C)(C)C)cc(-c2cc(C(C)(C)C)c(OCCCN(C)C)c(C(C)(C)C)c2)cc1C(C)(C)C
Second: CCN(CC)CCOc1c(Cl)cc(Cl)cc1CNCCCNc1cc(=O)c2ccccc2[nH]1
The inhibition of the first is higher: 7.07% for the first, 0.34% for the second.

First: O=C(Nc1ccc(Cl)cc1)Nc1ccc(OCC(O)CN2CCCCC2)cc1 (stereo not given)
Second: c1ccc(Oc2ccc(Nc3ccnc4cc(-c5ccc(CN6CCCCC6)o5)ccc34)cc2)nc1
The inhibition of the first is higher: 7.33% for the first, -2.19% for the second.

First: COc1ccc(Nc2nc(N/N=C/c3cc(Br)ccc3O)nc(Nc3ccc([N+](=O)[O-])cc3)n2)cc1
Second: O=[N+]([O-])c1ccc(Nc2nc(N/N=C/c3ccc(-c4ccc([N+](=O)[O-])cc4)o3)nc(Nc3ccccc3)n2)cc1
The inhibition of the first is lower: 0.02% for the first, 0.17% for the second.

Compared with Cc1onc(-c2c(F)cccc2Cl)c1C(=O)Nc1ccccc1I, Cc1cc(NC(=O)Nc2ccc(C(C)C)cc2)c2ccccc2n1 is lower in inhibition: 2.35% for the first, 0.71% for the second.

Going from CC(C)(C)C(=O)N1CCN(c2ccc([N+](=O)[O-])c(NC3CC3)c2)CC1 to Cc1cc(OCC2CCCN(c3ncc(C(=O)NC4CC4)cc3Cl)C2)ccc1F (stereo not given), the inhibition falls from 2.03% to 0.51%.

First: CCNc1cc(C(=O)N[C@@H](Cc2ccco2)[C@H](O)CNC2CCCCC2)cc(N2CCCCS2(=O)=O)c1
Second: CCc1c[nH]c2c(N3CCCC3=O)cc(C(=O)N[C@@H](Cc3ccccc3)[C@H](O)CNC3CCCCC3)cc12
The inhibition of the first is lower: 1.99% for the first, 7.8% for the second.

First: CC(=O)Nc1nc(C(=O)Nc2ccc(-c3cccc(-c4nc5cccc(C)c5[nH]4)c3)cc2)cs1
Second: Cc1nnsc1C(=O)Nc1ccc(-c2cccc(-c3nc4cccc(C)c4[nH]3)c2)cc1
The inhibition of the first is higher: 8.57% for the first, 3.57% for the second.

Compared with COc1cc2nc(N(C)Cc3cccc(I)c3)nc(N)c2cc1OC, COc1cc2nc(NCCC(C)C)n3nc(-c4ccccc4)nc3c2cc1OC is lower in inhibition: 4.75% for the first, -1.19% for the second.

Going from CNC(=O)NC1=NC(C)(C)N(OCc2ccc(Cl)c(Cl)c2)C(NC(=O)NC)=N1 to CN1CCN(c2ncnc3ccc(NC(=O)Nc4ccc(Cl)c(Cl)c4)cc23)CC1, the inhibition rises from 1.27% to 5%.

Compared with Cc1cc(Nc2cccc(C(F)(F)F)c2)nc(N)n1, Cc1nnsc1C(=O)Nc1ccc(-c2cccc(-c3nc4cc(C(F)(F)F)ccc4[nH]3)c2)cc1 is higher in inhibition: 0.43% for the first, 0.51% for the second.

First: COc1ccc(CNC(=O)c2cnc3c(O)cccc3c2Nc2cccc(NC(=O)c3ccc(-c4ccccc4)cc3)c2)cc1
Second: COc1cccc(-c2cccc(-c3ccc(NC(=O)c4ccc([N+](=O)[O-])o4)cc3)n2)c1
The inhibition of the first is higher: 76.8% for the first, 66.2% for the second.

First: O=C(NC1CC1)c1cnc(N2CCC(Cc3ccccc3)CC2)c(Cl)c1
Second: O=C(NCCN1CCCC1)c1cc(-c2ccc(Cl)c(O)c2)c(-c2ccncc2)o1
The inhibition of the first is lower: 0.75% for the first, 2.96% for the second.

Compared with CC(C)c1ccc(NC(=O)c2ccc(C(=O)NC3CCN(Cc4ccsc4)C3)cc2)cc1 (stereo not given), O=C(Nc1ccc(N2CCN(Cc3cccc(F)c3)CC2)cc1)c1cccs1 is higher in inhibition: 2.74% for the first, 3.08% for the second.

Going from COc1ccc2[nH]cc(C3CCN(CCCCCNC(=O)c4ccc(-c5ccccc5)cc4)CC3)c2c1 to Cc1[nH]c2ccccc2c1C1CCN(CCCCNC(=O)c2ccc(-c3ccc(C#N)cc3)cc2)CC1, the inhibition rises from 4.24% to 11.2%.

Going from OCc1ccc2nc3c(cc2c1)-c1cccc2cccc-3c12 to Cc1cccc2nc(-c3ccc(-c4cccc(CNCCc5ccncc5)c4)s3)[nH]c12, the inhibition falls from 3.6% to 3.13%.

Compared with CN1CCN(CCCSc2ccc3c(c2)ncn3-c2cc(OCc3ccccc3C(F)(F)F)c(C(N)=O)s2)CC1, Cc1nc2ccccc2n1C1CC2CCC(C1)N2CCC1(c2ccccc2)CCN(C(=O)Nc2ccc(C(F)(F)F)cc2)CC1 (stereo not given) is lower in inhibition: 8.47% for the first, 4.65% for the second.

Going from CC(=O)N(C)/N=C/[C@H](CCc1ccccc1)NC(=O)[C@H](CC(C)C)NC(=O)c1cccc(OCCN2CCOCC2)c1 to CN(C)CCCn1c(C(=O)OC(c2ccccc2)c2ccccc2)cc2cc(OCc3ccccc3)ccc21, the inhibition falls from 9.6% to -0.72%.

First: CCc1ccc(Cc2cnc3nc(N)nc(N)c3c2C)cc1
Second: CCN(CC)CCCOC(=O)c1ccc2c(c1)-c1ccc(C(=O)OCCCN(CC)CC)c3cccc-2c13
The inhibition of the first is higher: 8.4% for the first, 6.8% for the second.

Target: Hexose transporter 1 (Plasmodium falciparum) (UniProt O97467)
Assay: ST_JUDE_LEISH: Cytotoxicity at 2uM final concentration against transgenic Leishmania Mexicana promastigotes LmPfHT that are glucose transport deficient and complemented with the Plasmodium falciparum hexose transporter. Activity is measured by DNA content using SYBR green in vitro
Assay type: functional

Going from CCc1ccc(C(=O)Nc2cccc(CN3CCCN(Cc4ccc(O)cc4)CC3)c2)cc1 to O=C(Nc1cccc(CN2CCN(Cc3cccc(O)c3)CC2)c1)c1cc2ccccc2s1, the inhibition rises from -2.75% to 3.45%.

First: COc1ccc(C2CC(=O)C3=C(C2)NC(C)=C(C(=O)OC2CCCC2)C3c2ccc(O)cc2)cc1OC (stereo not given)
Second: COc1ccc(Cn2c(=O)[nH]c3cc(C(=O)NC4CCN(Cc5ccccc5)CC4)ccc3c2=O)cc1
The inhibition of the first is lower: 0.53% for the first, 0.63% for the second.

Compared with CN(C)CCCOc1c(C(C)(C)C)cc(-c2cc(C(C)(C)C)c(OCCCN(C)C)c(C(C)(C)C)c2)cc1C(C)(C)C, CCN(CC)CCOc1c(Cl)cc(Cl)cc1CNCCCNc1cc(=O)c2ccccc2[nH]1 is lower in inhibition: 4.77% for the first, 1.03% for the second.

Going from O=C(Nc1ccc(Cl)cc1)Nc1ccc(OCC(O)CN2CCCCC2)cc1 (stereo not given) to c1ccc(Oc2ccc(Nc3ccnc4cc(-c5ccc(CN6CCCCC6)o5)ccc34)cc2)nc1, the inhibition falls from 8.27% to -1.27%.

First: COc1ccc(Nc2nc(N/N=C/c3cc(Br)ccc3O)nc(Nc3ccc([N+](=O)[O-])cc3)n2)cc1
Second: O=[N+]([O-])c1ccc(Nc2nc(N/N=C/c3ccc(-c4ccc([N+](=O)[O-])cc4)o3)nc(Nc3ccccc3)n2)cc1
The inhibition of the first is higher: -2.54% for the first, -3.33% for the second.

Compared with Cc1onc(-c2c(F)cccc2Cl)c1C(=O)Nc1ccccc1I, Cc1cc(NC(=O)Nc2ccc(C(C)C)cc2)c2ccccc2n1 is higher in inhibition: 2.24% for the first, 3.51% for the second.

First: CC(C)(C)C(=O)N1CCN(c2ccc([N+](=O)[O-])c(NC3CC3)c2)CC1
Second: Cc1cc(OCC2CCCN(c3ncc(C(=O)NC4CC4)cc3Cl)C2)ccc1F (stereo not given)
The inhibition of the first is higher: 2.58% for the first, 1.78% for the second.

First: CCNc1cc(C(=O)N[C@@H](Cc2ccco2)[C@H](O)CNC2CCCCC2)cc(N2CCCCS2(=O)=O)c1
Second: CCc1c[nH]c2c(N3CCCC3=O)cc(C(=O)N[C@@H](Cc3ccccc3)[C@H](O)CNC3CCCCC3)cc12
The inhibition of the first is lower: 2.4% for the first, 6.05% for the second.

First: CC(=O)Nc1nc(C(=O)Nc2ccc(-c3cccc(-c4nc5cccc(C)c5[nH]4)c3)cc2)cs1
Second: Cc1nnsc1C(=O)Nc1ccc(-c2cccc(-c3nc4cccc(C)c4[nH]3)c2)cc1
The inhibition of the first is higher: 9.26% for the first, 2.94% for the second.

First: COc1cc2nc(N(C)Cc3cccc(I)c3)nc(N)c2cc1OC
Second: COc1cc2nc(NCCC(C)C)n3nc(-c4ccccc4)nc3c2cc1OC
The inhibition of the first is higher: 7.24% for the first, -0.07% for the second.

Compared with CNC(=O)NC1=NC(C)(C)N(OCc2ccc(Cl)c(Cl)c2)C(NC(=O)NC)=N1, CN1CCN(c2ncnc3ccc(NC(=O)Nc4ccc(Cl)c(Cl)c4)cc23)CC1 is higher in inhibition: 0.11% for the first, 2.35% for the second.

Compared with Cc1cc(Nc2cccc(C(F)(F)F)c2)nc(N)n1, Cc1nnsc1C(=O)Nc1ccc(-c2cccc(-c3nc4cc(C(F)(F)F)ccc4[nH]3)c2)cc1 is lower in inhibition: 0.91% for the first, 0.86% for the second.

Going from COc1ccc(CNC(=O)c2cnc3c(O)cccc3c2Nc2cccc(NC(=O)c3ccc(-c4ccccc4)cc3)c2)cc1 to COc1cccc(-c2cccc(-c3ccc(NC(=O)c4ccc([N+](=O)[O-])o4)cc3)n2)c1, the inhibition falls from 79.7% to 59.8%.

Compared with O=C(NC1CC1)c1cnc(N2CCC(Cc3ccccc3)CC2)c(Cl)c1, O=C(NCCN1CCCC1)c1cc(-c2ccc(Cl)c(O)c2)c(-c2ccncc2)o1 is higher in inhibition: -0.08% for the first, 4.79% for the second.

Going from CC(C)c1ccc(NC(=O)c2ccc(C(=O)NC3CCN(Cc4ccsc4)C3)cc2)cc1 (stereo not given) to O=C(Nc1ccc(N2CCN(Cc3cccc(F)c3)CC2)cc1)c1cccs1, the inhibition falls from 4.64% to 2.27%.

Compared with COc1ccc2[nH]cc(C3CCN(CCCCCNC(=O)c4ccc(-c5ccccc5)cc4)CC3)c2c1, Cc1[nH]c2ccccc2c1C1CCN(CCCCNC(=O)c2ccc(-c3ccc(C#N)cc3)cc2)CC1 is higher in inhibition: 3.36% for the first, 9.94% for the second.

Compared with OCc1ccc2nc3c(cc2c1)-c1cccc2cccc-3c12, Cc1cccc2nc(-c3ccc(-c4cccc(CNCCc5ccncc5)c4)s3)[nH]c12 is lower in inhibition: 1.82% for the first, 1.49% for the second.

First: CN1CCN(CCCSc2ccc3c(c2)ncn3-c2cc(OCc3ccccc3C(F)(F)F)c(C(N)=O)s2)CC1
Second: Cc1nc2ccccc2n1C1CC2CCC(C1)N2CCC1(c2ccccc2)CCN(C(=O)Nc2ccc(C(F)(F)F)cc2)CC1 (stereo not given)
The inhibition of the first is higher: 11.1% for the first, 4.07% for the second.

First: CC(=O)N(C)/N=C/[C@H](CCc1ccccc1)NC(=O)[C@H](CC(C)C)NC(=O)c1cccc(OCCN2CCOCC2)c1
Second: CN(C)CCCn1c(C(=O)OC(c2ccccc2)c2ccccc2)cc2cc(OCc3ccccc3)ccc21
The inhibition of the first is higher: 9.59% for the first, 0.08% for the second.

Going from CCc1ccc(Cc2cnc3nc(N)nc(N)c3c2C)cc1 to CCN(CC)CCCOC(=O)c1ccc2c(c1)-c1ccc(C(=O)OCCCN(CC)CC)c3cccc-2c13, the inhibition falls from 13.2% to 3.93%.
